Assay [1] can be described thus: Cellular Toxicity (caspase-3) NIH 3T3 (AID 666). Note: potency is the fitted concentration of half-maximal effect. An outline of the steps:
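Activity: caspase-3/7 induction, NIH 3T3 cells, 16 hr treatment at 37°C, luminescent Caspase-Glo detection; AC50 via Hill equation.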

Assay [2] in a line: Cellular Toxicity (caspase-3) Renal Proximal Tubule (AID 667).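 Note: cells exposed to compound for 16 hours at 37 °C before detection.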 An outline of the steps: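 Caspase-Glo 3/7 read-out, rat primary kidney proximal tubule cells. Compound exposure 16 h, 37 °C; detection after 1 h at RT. Activity scaled to DMSO and 10 uM staurosporine.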
In assay [3] the target is Cytochrome P450 3A4 (Homo sapiens) (UniProt P08684). The experiment in a line: qHTS Assay for Inhibitors and Substrates of Cytochrome P450 3A4 (AID 884). Note: series mostly up to about 57 µM; nearly all actives have a fitted effect of over 50% in size. An outline of the steps: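 Luminescent readout of luciferin produced by CYP3A4 (20 nM) dealkylation of Luciferin-PPXE, 25 uM (its KM). NADPH-driven reaction ran 60 min at RT after 10 min compound preincubation; data scaled to 57 uM ketoconazole as 100% inhibition.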
Cytochrome P450 3A4 (Homo sapiens), sequence (P08684 whole entry, looked up): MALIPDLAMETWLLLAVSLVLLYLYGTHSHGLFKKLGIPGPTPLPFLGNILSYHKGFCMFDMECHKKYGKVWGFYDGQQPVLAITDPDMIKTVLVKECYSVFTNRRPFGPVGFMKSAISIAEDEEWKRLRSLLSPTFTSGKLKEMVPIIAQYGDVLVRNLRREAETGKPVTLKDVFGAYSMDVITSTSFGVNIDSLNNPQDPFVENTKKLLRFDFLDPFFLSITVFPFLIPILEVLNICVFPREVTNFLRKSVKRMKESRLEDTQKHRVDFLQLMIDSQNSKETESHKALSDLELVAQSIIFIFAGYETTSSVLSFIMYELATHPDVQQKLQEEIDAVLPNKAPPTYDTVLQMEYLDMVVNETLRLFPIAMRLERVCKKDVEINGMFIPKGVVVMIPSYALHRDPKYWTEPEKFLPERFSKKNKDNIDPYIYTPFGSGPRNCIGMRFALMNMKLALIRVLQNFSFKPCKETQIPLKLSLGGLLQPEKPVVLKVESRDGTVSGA
On the technique in general: qHTS replaces the single test concentration by a dilution series.

Assay [4] can be described thus: Cell Viability - LYMP2-001 (AID 921).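 Note: cells exposed to compound for 24 h at 37 °C; nearly all actives have a fitted effect of over 70% in size.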 Note: potency is the fitted concentration of half-maximal effect. An outline of the steps: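 A lymphoblastoid cell line of human origin was treated with library compounds across a concentration series for 24 hours, and viable cell number was estimated from ATP-driven luciferase light output. Hill modeling gave AC50.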
The nature of assay [5]: MultiTox-Fluor Cytotoxicity Assay - LYMP1-001 - Dead Cells (AID 946). Note: potency is the fitted concentration of half-maximal effect. An outline of the steps: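 AC50 from Hill fit of concentration-response; data normalized to DMSO (basal) and 15 uM tetraoctylammonium bromide (100%). LYMP1-001 lymphoblastoid cells, 2500/well, 16 hr compound at 37 C; dead-cell protease fluorescence, Ex/Em 485/520.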
Assay [6] can be described thus: Cell Viability - LYMP1-002 - Assay at 16 hr (AID 948). Note: potency is the fitted concentration of half-maximal effect. A digest of the protocol: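 In this qHTS, lymphoblastoid LYMP1-002 cells (human) receive compounds for 16 hr at 37 C. Viability is taken from CellTiter-Glo ATP luminescence, and AC50 derives from standard Hill fits.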
Assay [7] can be described thus: Confirmation and Secondary Assay for Modulators of Hemoglobin Beta Chain Splicing at IVS2 654 locus (AID 910).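 Note: HeLa cells stably carrying EGFP split by mutant beta-globin IVS2-654 intron.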 A digest of the protocol: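 HeLa cells stably expressing EGFP interrupted by β-globin IVS2-654 intron, seeded overnight in Opti-MEM/2% FCS, then treated 2 days at 37 °C. Restored splicing read as total peak GFP intensity per well by laser scanning cytometry (488 nm excitation, 500–520 nm emission); 500 nM antisense PNA as control.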

Assay [8] in a line: Confirmation and Secondary Assay for Modulators of Hemoglobin Beta Chain Splicing at IVS2 705 locus (AID 930).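 Note: HeLa cells stably expressing the EGFP-705 splicing reporter; GFP fluorescence per well restored by corrected splicing of the IVS2-705 intron in EGFP; series mostly up to about 46 µM.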 A digest of the protocol:
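Per-well GFP, captured at 1 x 8 µm resolution with 488 nm excitation, served as the read-out for HeLa EGFP-705 cells incubated 2 days with test compound versus DMSO.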

Assay [9] has as its target Guanine nucleotide-binding protein G(i) subunit alpha-1 (Homo sapiens) (UniProt P63096). In words: qHTS Assay for Inhibitors of RGS12 GoLoco Motif Activity (Green Fluorophore) (AID 879).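 Note: negative values mean loss of peptide binding seen as reduced polarization.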 A digest of the protocol:
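A drop in FITC polarization marked displacement of the FITC-tagged RGS12 GoLoco peptide (10 nM) from Gαi1 (50 nM). Compounds were incubated 10 min at room temperature in Tris pH 7.5 buffer containing 150 mM NaCl, 0.1 mM GDP and 0.05% NP40; unlabeled peptide titration served as control.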

The target of assay [10] is Cytochrome P450 2C9 (Homo sapiens) (UniProt P11712). The experiment in a line: qHTS Assay for Inhibitors and Substrates of Cytochrome P450 2C9 (AID 883). Note: nearly all actives have a fitted effect of over 60% in size. An outline of the steps:
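Signal: luciferase luminescence reporting luciferin produced by CYP2C9. Conditions: 10nM enzyme, Luciferin-H 100uM at KM, 25mM KPO4, 37C, 60 min NADPH-driven reaction. Reference: 57uM sulphaphenazole as 100% inhibition.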

The target of assay [11] is Cytochrome P450 3A4 (Homo sapiens) (UniProt P08684). The experiment in a line: qHTS Assay for Activators of Cytochrome P450 3A4 (AID 885). Note: nearly all actives have a fitted effect of over 65% in size. An outline of the steps: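 CYP3A4 activity: Luciferin-PPXE O-dealkylation, 25uM substrate, 200mM KPO4, RT throughout. Read-out is luciferase luminescence; higher values reflect activation.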
For assay [12], the target named is Cytochrome P450 2D6 (Homo sapiens) (UniProt P10635). The experiment in a line: qHTS Assay for Inhibitors and Substrates of Cytochrome P450 2D6 (AID 891). Note: potency is the fitted concentration of half-maximal effect; nearly all actives have a fitted effect of over 60% in size. An outline of the steps:
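Luminescent read-out of luciferin formed by 5 nM human CYP2D6 demethylating 30 uM Luciferin-ME EGE (Km level) over 60 min at room temperature after NADPH regeneration addition. Data normalized to full inhibition by 1.43 uM quinidine.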

In assay [13] the target is Cytochrome P450 2C19 (Homo sapiens) (UniProt P33261). The experiment in a line: qHTS Assay for Inhibitors and Substrates of Cytochrome P450 2C19 (AID 899). Note: nearly all actives have a fitted effect of over 60% in size. A digest of the protocol:
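Signal comes from luciferase acting on luciferin released by CYP2C19-mediated hydroxylation of Luciferin-H EGE, 10uM (KM). Assay mix: 5nM enzyme, 50mM KPO4; 60 min at 37C with NADPH regeneration. Data normalized against 57uM ketoconazole.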

Assay [14] is described as follows: qHTS Assay for Identification of Small Molecule Agonists for Thrombopoietin (TPO) Signaling Pathway (AID 917). An outline of the steps: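 Human TPO receptor–transfected Ba/F3 cells (murine, IL-3-dependent) in IL-3-deficient medium; compounds plus TPO at EC50, 26 pM final; 24 hrs, 37 C; GpIIb-luciferase luminescence after 10 min RT detection.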
For assay [15], the target named is Muscarinic acetylcholine receptor M1 (Rattus norvegicus) (UniProt P08482). In words: qHTS Assay for Antagonists of Acetylcholine Muscarinic M1 Receptor: Kinetic Measurement of Intracellular Calcium Response (AID 943).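 Note: Fluo-4 calcium signal as peak divided by basal fluorescence over 4 min; series mostly up to about 35 µM; nearly all actives have a fitted effect of over 75% in size.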 An outline of the steps: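 Quantitative HTS in CHO-M1 (rat receptor) cells: 10 min compound exposure ahead of 100 nM carbachol, Fluo-4 fluorescence followed 4 min, value expressed as peak-to-basal ratio.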
Muscarinic acetylcholine receptor M1 (Rattus norvegicus), sequence (P08482 whole entry, looked up): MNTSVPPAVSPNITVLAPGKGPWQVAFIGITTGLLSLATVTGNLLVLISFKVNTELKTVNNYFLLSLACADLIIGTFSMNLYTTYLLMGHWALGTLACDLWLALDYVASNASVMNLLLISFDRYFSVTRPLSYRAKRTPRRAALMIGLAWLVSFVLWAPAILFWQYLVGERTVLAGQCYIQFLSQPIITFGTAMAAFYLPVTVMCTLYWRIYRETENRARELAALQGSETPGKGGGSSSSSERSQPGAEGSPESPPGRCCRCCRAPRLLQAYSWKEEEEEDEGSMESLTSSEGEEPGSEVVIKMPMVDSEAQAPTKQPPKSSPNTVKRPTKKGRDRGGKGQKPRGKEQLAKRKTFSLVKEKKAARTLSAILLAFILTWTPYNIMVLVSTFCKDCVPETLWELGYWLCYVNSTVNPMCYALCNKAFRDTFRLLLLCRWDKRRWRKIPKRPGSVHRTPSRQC

The target is the same in assay [16]. In words: qHTS Assay for Antagonists of Acetylcholine Muscarinic M1 Receptor: Measurement of IP-One Response (AID 944). Note: nearly all actives have a fitted effect of over 75% in size. A digest of the protocol:
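Antagonism was measured as loss of carbachol-driven (EC80) IP1 accumulation in CHO cells carrying rat M1, using a homogeneous IP-One TR-FRET kit read at 620 and 665 nm.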

The target of assay [17] is Pyruvate kinase (Leishmania mexicana) (UniProt Q27686). The experiment in a line: qHTS Validation Assay for Inhibitors of Leishmania Mexicana Pyruvate Kinase (AID 945). A digest of the protocol:
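An endpoint luciferase assay: 0.2 nM LmPYK E451W turns over 0.5 mM PEP with 0.1 mM ADP for 1 h at room temperature, pH 7.2, before PKLight addition. Values are normalized to DMSO-only wells.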

Assay [18] has as its target Pyruvate kinase PKM (Homo sapiens) (UniProt P14618). The experiment in a line: qHTS Assay for Activators of Human Muscle Pyruvate Kinase (AID 954; active = well fitted curve in the direction sought with a large enough effect, not every such curve was filed as active). An outline of the steps:
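A coupled luminescent readout tracked ATP made from ADP by purified PKM2. Final conditions included 0.1 nM enzyme, PEP and ADP at 0.5 and 0.1 mM, pH 7.2 imidazole buffer with BSA, and a one-hour room-temperature reaction.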

“And” between values parts separate entries of the source, which are not always exact repeats. Identical values can stand only once. Inconclusive results are not listed. The source made the active and inactive calls. Unless noted, calls come from the whole dose curve; as a rule, active = well fitted curve in the direction sought with a large enough effect; inconclusive = small, poorly fitted or top-dose-only effect, or another doubt; inactive = no such curve, though single readings can be large; an effect the other way counts as inactive or inconclusive.

The record followed here is PubChem BioAssay (NCATS).

Cytochrome P450 2D6 (Homo sapiens), sequence (P10635 whole entry, looked up): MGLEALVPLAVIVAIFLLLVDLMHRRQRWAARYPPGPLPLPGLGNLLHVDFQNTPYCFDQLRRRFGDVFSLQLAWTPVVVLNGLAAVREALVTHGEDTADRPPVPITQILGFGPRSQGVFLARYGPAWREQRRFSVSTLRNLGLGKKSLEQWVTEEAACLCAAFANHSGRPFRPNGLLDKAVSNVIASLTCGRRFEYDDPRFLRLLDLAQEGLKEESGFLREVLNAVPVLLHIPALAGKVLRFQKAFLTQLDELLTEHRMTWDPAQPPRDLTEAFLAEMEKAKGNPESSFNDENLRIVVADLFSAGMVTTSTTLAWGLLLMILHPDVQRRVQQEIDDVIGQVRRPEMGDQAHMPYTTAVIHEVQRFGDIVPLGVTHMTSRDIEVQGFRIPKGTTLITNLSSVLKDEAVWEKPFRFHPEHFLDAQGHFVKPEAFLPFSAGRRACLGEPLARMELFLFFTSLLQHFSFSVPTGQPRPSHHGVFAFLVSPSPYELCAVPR
Cytochrome P450 2C19 (Homo sapiens), sequence (P33261 whole entry, looked up): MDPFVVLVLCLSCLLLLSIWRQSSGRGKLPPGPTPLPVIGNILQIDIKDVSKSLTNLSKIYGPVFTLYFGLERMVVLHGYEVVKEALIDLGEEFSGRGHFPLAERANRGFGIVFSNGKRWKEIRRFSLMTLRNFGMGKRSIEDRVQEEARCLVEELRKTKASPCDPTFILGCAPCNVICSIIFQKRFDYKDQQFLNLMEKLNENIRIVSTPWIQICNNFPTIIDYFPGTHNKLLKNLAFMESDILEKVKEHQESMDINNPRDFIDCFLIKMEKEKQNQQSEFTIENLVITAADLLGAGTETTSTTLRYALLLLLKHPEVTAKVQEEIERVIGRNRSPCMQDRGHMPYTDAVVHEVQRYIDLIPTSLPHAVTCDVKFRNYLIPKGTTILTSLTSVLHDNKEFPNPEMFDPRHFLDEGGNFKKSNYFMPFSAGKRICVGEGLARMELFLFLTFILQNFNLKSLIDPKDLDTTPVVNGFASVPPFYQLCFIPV
Guanine nucleotide-binding protein G(i) subunit alpha-1 (Homo sapiens), sequence (P63096 whole entry, looked up): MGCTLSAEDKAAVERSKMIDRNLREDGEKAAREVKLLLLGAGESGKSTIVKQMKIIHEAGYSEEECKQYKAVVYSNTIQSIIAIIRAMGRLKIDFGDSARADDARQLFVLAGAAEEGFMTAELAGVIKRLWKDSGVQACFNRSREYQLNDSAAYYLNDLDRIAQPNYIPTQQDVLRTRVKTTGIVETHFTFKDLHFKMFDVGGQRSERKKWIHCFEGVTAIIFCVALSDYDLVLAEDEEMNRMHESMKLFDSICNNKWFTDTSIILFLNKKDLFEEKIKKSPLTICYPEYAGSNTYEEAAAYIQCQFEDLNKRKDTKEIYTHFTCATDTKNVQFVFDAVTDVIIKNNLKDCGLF
Pyruvate kinase PKM (Homo sapiens), sequence (P14618 whole entry, looked up): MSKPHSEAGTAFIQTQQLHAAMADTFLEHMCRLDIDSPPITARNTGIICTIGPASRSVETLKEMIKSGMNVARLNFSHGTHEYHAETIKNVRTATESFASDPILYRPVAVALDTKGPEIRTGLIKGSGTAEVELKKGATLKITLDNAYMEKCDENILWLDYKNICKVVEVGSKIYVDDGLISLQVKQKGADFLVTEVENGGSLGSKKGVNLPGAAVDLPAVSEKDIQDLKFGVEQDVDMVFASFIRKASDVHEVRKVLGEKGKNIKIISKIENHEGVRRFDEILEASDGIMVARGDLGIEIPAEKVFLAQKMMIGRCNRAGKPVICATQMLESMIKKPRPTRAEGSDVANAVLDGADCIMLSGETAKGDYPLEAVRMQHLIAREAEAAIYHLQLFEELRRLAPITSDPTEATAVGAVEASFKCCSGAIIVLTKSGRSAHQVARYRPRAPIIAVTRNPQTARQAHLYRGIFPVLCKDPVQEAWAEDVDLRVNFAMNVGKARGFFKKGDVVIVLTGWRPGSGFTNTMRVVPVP
Pyruvate kinase (Leishmania mexicana), sequence (Q27686 2-499 E452W): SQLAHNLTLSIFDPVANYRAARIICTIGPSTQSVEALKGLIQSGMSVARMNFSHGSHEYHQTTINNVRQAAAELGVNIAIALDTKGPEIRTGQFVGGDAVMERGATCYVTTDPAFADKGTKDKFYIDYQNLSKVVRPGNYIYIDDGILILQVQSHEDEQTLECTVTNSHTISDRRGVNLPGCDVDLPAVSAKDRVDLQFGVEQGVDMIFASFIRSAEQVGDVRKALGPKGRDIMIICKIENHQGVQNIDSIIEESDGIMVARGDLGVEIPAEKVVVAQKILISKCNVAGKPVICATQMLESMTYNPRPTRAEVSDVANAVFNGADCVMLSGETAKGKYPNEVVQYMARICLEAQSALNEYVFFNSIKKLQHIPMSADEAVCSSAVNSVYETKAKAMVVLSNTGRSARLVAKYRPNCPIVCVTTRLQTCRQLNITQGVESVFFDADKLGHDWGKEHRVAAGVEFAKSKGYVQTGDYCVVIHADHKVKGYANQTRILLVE
Cytochrome P450 2C9 (Homo sapiens), sequence (P11712 whole entry, looked up): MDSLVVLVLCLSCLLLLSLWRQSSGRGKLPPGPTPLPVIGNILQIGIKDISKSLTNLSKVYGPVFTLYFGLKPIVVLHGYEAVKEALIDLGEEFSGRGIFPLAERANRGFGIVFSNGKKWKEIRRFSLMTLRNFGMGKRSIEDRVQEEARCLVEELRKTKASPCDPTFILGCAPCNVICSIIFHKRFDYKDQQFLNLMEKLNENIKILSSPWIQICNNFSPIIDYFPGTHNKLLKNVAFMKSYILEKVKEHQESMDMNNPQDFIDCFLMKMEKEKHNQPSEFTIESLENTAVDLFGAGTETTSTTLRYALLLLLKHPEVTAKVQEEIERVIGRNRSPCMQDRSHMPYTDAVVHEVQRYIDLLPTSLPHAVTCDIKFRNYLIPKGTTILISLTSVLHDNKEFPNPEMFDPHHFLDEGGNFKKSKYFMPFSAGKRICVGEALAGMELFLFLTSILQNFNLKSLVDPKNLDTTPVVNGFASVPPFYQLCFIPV

On to `O=C(NO)c1ccccc1`, for which the Potency entry in assay [1], in [3], in assay [4], in assay [5] and in assay [6] was “inactive” in each case. The compound was classed as inactive in assay [2].

Turning to `Cc1ccc(O)cc1`, the Potency result in assay [1], in [4], in assay [5] and in [6] was “inactive” throughout. The compound was called inactive in [2], in [7] and in assay [8].

Turning to `C1=CC2C3C=CC(C3)C2C1` (stereo not drawn), the Potency entry in assay [1], in [3], in assay [4], in assay [5] and in assay [6] was “inactive” throughout. Besides, in assay [2], the compound was classed as inactive.

Regarding `Nc1cccc2c(N)cccc12`, the Potency result in assay [1], in assay [4], in [5] and in [6] was “inactive” throughout. Besides, in [2], the compound was called inactive.

Turning to `CC(=O)OC/C=C(C)/C=C/C=C(C)/C=C/C1=C(C)CCCC1(C)C`, the Potency entry in assay [1] and in assay [6] was “inactive” throughout. For the same compound, the compound was classed as inactive in [2], in assay [7] and in [8].

Take `Cn1cnc2c(NCc3ccccc3)nc(NCCO)nc21`: the compound was classed as inactive in [9], in assay [14], in assay [17] and in [18]. Moreover, the Potency entry in assay [10], in assay [11], in assay [13], in assay [15] and in [16] was “inactive” in each case. Moreover, the Potency in [12] is 3.16 µM (active) and 1.26 µM (active).

For `CCCC(=O)c1cc(O)c(O)cc1O`, the Potency entry in [1], in assay [3], in assay [4], in assay [5] and in assay [6] was “inactive” each time. Also, in assay [2], the call was inactive.

For the compound `CCCCCCCCCCCCCCCC[n+]1ccccc1`, the Potency entry in assay [1] is “inactive”. Also, the compound was classed as inactive in assay [2]. In addition, the Potency was 10 µM (active) in [4], 10 µM (active) in [5] and 25.1 µM (active) in assay [6].

Turning to `CC(C)(C)c1ccc(O)c(O)c1`, the result in assay [2] was inactive. For the same compound, the Potency result in assay [3] and in assay [5] was “inactive” in each case. Further, the Potency in assay [4] is 31.6 µM (active).

Regarding `Nc1c2ccccc2nc2ccccc12`, the Potency is 39.8 µM (active) in assay [1], 12.6 µM (active) in assay [4], 12.6 µM (active) in [5] and 15.8 µM (active) in assay [6]. For the same compound, the outcome in [2], in assay [7] and in assay [8] was inactive.

In the case of `c1ccc2occc2c1`, the Potency result in [1], in [3], in assay [4], in assay [5] and in [6] was “inactive” each time. Also, in assay [2], the result was inactive.

Turning to `OCc1c[nH]c2ccccc12`, the Potency result in [1], in assay [3], in assay [4], in assay [5] and in [6] was “inactive” throughout. In addition, the compound was called inactive in assay [2], in [7] and in [8].

Take `CC(C)(c1ccc(O)cc1)c1ccc(O)cc1`: the Potency entry in assay [1], in assay [11], in [4], in assay [5] and in assay [6] was “inactive” throughout. In addition, the call in assay [2] was inactive.

With `COc1cc(C=O)ccc1O`, the Potency entry in [1], in assay [3], in assay [4], in assay [5] and in [6] was “inactive” in each case. For the same compound, the compound was called inactive in assay [2].

In the case of `O=C(c1ccccc1)c1ccccc1`, the Potency result in assay [1], in assay [4], in assay [5] and in [6] was “inactive” each time. Further, the result in assay [2] was inactive.

As to `Nc1ccc(O)cc1`, the Potency result in [1] is “inactive”. Also, in assay [6], the Potency was 50.1 µM (active).

With `CC(C)C(C)(C)C(C)(C)C(C)(C)S`, the Potency result in assay [1], in [3], in [4], in [5] and in assay [6] was “inactive” in each case. Also, the call in [2] was inactive.

As for `O=C(Oc1ccccc1)c1ccccc1O`, the Potency result in assay [1], in [3], in [4], in assay [5] and in assay [6] was “inactive” each time.

As to `Cc1cc(C(C)(C)C)c(O)c(C(C)(C)C)c1`, the Potency entry in [1], in assay [3], in assay [4], in assay [5] and in [6] was “inactive” in each case. The compound was classed as inactive in assay [2], in [7] and in [8].
